Compound activity deposited in PubChem by National Center for Advancing Translational Sciences (NCATS).
CtBP-E1A inh: qHTS Assay for Inhibitors of the CtBP/E1A Interaction | AlphaScreen GST-E1A/His-CtBP binding, 1536-well; active compounds read low | activity change, % (test concentration not listed) | 340,000 tested, 0.49% active | AID 651724, 2012; in the data active = activity change below about -65%; inconclusive = mostly about -30% to -63%; also: % is scaled to controls: 0 for no effect and ±100 for the full control effect
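Protein mix (5X: 125 nM each GST-E1A, His-CtBP) was incubated with pinned compound 2 h at 37 deg C in dark, in 50 mM Tris pH 8.0 buffer with 300 mM NaCl. Glutathione donor and nickel acceptor beads followed; AlphaScreen signal read after 1 h.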
BAZ2B block: qHTS Assay for Inhibitors of BAZ2B; Bromodomain adjacent to zinc finger domain protein 2B (Homo sapiens), Q9UIF8; AlphaScreen BAZ2B-H3K14Ac peptide displacement; Potency, µM (titrated, usually from 114 µM), inactives show at the highest dose activity change, negative = inhibition, actives largely listed as inhibitors; 360,000 tested, 4.4% active; AID 504333, 2011; also: potency is read from the fitted curve at half-maximal effect; % is scaled to controls: 0 for no effect and ±100 for the full control effect; nearly all actives have a fitted effect of over 60% in size
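BAZ2B (50 nM) with biotin-H3(5-23)K14Ac peptide (50 nM) in PBS pH 7.4, 0.01% Tween-20, preformed 30 min, then compound 30 min at room temperature; top concentration 110uM. AlphaScreen streptavidin donor/nickel chelate acceptor beads (10 ug/mL final), 20 min dark, signal read.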
G9a inh: qHTS Assay for Inhibitors of Histone Lysine Methyltransferase G9a. Potency, µM (series often up to 102 µM), for the others: top-dose activity, negative = inhibition, usual class: inhibitors. G9a H3K9 monomethylation, AlphaScreen, 2 h. 350,000 tested, 8.8% active. Histone-lysine N-methyltransferase EHMT2 (Homo sapiens), Q96KQ7. AID 504332, 2011; also: potency is read from the fitted curve at half-maximal effect; % is scaled to controls: 0 for no effect and ±100 for the full control effect; nearly all actives have a fitted effect of over 75% in size
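Signal arises when biotinylated H3K9 peptide, once monomethylated, bridges streptavidin donor and antibody-captured acceptor beads. Enzyme at 20 nM was preincubated 15 min with test compounds; peptide 500 nM and SAM 20 uM then reacted for 2 h.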
JMJD2A Tudor inh: qHTS Assay for Inhibitors of JMJD2A-Tudor Domain | Potency, µM (doses to about 114 µM), for inactives: at the top dose activity change, negative = inhibition, actives largely listed as inhibitors | 390,000 tested, 4.4% active | AID 504339, 2011 | AlphaScreen JMJD2A-Tudor / H3K4me3 peptide binding | Lysine-specific demethylase 4A (Homo sapiens), O75164; also: potency is read from the fitted curve at half-maximal effect; % is scaled to controls: 0 for no effect and ±100 for the full control effect; nearly all actives have a fitted effect of over 50% in size
Target sequence (O75164 whole entry, looked up, the tested form may be a part): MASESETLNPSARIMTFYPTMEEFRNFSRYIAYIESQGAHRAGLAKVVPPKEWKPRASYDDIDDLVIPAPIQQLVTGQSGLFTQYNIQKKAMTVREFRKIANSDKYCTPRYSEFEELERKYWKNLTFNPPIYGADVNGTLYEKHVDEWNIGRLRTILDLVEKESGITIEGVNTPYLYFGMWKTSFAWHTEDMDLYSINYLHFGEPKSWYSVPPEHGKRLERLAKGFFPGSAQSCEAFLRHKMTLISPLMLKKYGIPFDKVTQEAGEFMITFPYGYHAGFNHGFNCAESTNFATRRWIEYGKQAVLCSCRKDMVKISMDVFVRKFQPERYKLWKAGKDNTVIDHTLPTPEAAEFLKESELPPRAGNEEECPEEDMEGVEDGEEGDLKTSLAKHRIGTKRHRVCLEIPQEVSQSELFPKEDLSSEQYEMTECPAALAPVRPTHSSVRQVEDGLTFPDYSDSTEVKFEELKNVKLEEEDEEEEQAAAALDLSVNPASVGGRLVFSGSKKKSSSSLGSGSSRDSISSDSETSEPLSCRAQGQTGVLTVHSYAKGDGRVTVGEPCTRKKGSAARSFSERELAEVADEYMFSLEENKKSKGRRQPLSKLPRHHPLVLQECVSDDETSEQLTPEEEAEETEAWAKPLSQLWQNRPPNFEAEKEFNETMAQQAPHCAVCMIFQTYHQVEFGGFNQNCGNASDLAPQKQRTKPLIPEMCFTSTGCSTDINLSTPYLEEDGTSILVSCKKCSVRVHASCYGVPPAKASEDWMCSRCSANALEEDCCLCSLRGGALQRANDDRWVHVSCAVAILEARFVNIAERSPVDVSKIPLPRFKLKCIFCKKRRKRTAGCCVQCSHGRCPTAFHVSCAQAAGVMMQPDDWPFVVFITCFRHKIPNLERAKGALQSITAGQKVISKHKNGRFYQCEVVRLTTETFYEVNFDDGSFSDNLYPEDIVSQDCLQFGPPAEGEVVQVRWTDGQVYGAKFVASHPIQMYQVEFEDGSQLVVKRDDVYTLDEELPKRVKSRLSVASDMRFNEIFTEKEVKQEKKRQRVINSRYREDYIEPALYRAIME
Six1-Eya2 blk: qHTS Assay for Inhibitors of the Six1/Eya2 Interaction; activity change, % (test concentration not listed); Homeobox protein SIX1 (Homo sapiens) + Protein phosphatase EYA2 (Homo sapiens), …; 360,000 tested, 0.56% active; AlphaScreen GST-Six1/His-Eya2 binding, biochemical; active compounds read low; in the data active = activity change below about -65%; inconclusive = mostly about -30% to -63%; also: % is scaled to controls: 0 for no effect and ±100 for the full control effect
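Six1/Eya2 binding was read as AlphaScreen signal after compounds were pinned into GST-Six1 plus His-tagged Eya2 (5X stock 250/500 nM) in pH 8.0 Tris/NaCl/TCEP buffer, beads added, then incubated 1 h, 37 C, dark.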
HP1b chromo inh: HTS for Inhibitors of HP1-beta Chromodomain Interactions with Methylated Histone Tails | 390,000 tested, 0.56% active | AlphaScreen HP1-beta / biotin-H3K9me3 peptide binding | Chromobox protein homolog 1 (Homo sapiens), P83916 | Potency, µM (series often up to 114 µM), inactives show at the highest dose activity change, negative = inhibition, hits mostly inhibitors; also: potency is read from the fitted curve at half-maximal effect; nearly all actives have a fitted effect of over 70% in size
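Compound inhibition of the preformed complex between 50 nM HP1-beta and 50 nM biotinylated H3K9me3 peptide was read by AlphaScreen. Buffer was PBS pH 7.4 with 0.01% Tween-20. Incubations ran 30 min at room temperature, with 10 ug/mL donor/acceptor beads.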
* hit, by the source's call; ? = inconclusive; nt = not tested or not shown; [ ] = remark or other dose. Most compounds without a hit are left out; they make up all but 10% or so of the library. Unless noted, calls follow the shape of the dose curve; as a rule, active = well fitted inhibition curve with a large enough effect; inconclusive = small, poorly fitted or top-dose-only effect; inactive = no such curve, though single readings can be large or run the other way.

SMILES	CtBP-E1A inh	BAZ2B block	G9a inh	JMJD2A Tudor inh	Six1-Eya2 blk	HP1b chromo inh
O=C(CC1C(=O)N(c2ccc(F)cc2)C(=O)N1Cc1cccnc1)Nc1ccc(F)cc1 (stereo not given)	nt	-6.3%	-30.4%[59 µM]	-5.2%	nt	30.7%
CCc1ccccc1-n1c(SCC(=O)N2CCCC2)nnc1-c1ccccn1	-8.8	56.2µM*	-8.9%[59 µM]	?	-17.6	19.2%
CC1CCCN(S(=O)(=O)c2ccc(NC(=O)CN3CCCCC3)cc2)C1 (stereo not given)	-8.8	-1.1%	44.7µM*	?	4.7	24.0%
O=C(NCc1ccccc1)c1ccc(C2SCC(=O)N2Cc2ccccc2)cc1 (stereo not given)	-0.4	-2.1%	-14.4%[59 µM]	5.1%	-3.4	29.7%
CCc1nnc(NC(=O)CN2CCN(C3CCCCC3)CC2)s1	1.6	?	10µM*	7.08µM*	2.1	-18.7%
Cc1cc2cc(CN(CCN(C)C)C(=S)NCc3ccco3)c(=O)[nH]c2cc1C	-3.0	70.8µM*	13.2%[12.7 µM]	?	-10.1	-23.5%
CC(=O)Nc1cc(C(=O)O)ccc1S(=O)(=O)c1ccc(C)cc1	2.5	1.9%	50.1µM*	-19.7%	5.0	19.8%
CC(C)CNC(=S)N(CCCN(C)C)Cc1cc2cc3c(cc2[nH]c1=O)OCCO3	-0.8	2.0%	16.9%[0.501 µM]	-21.3%	-8.1	22.9%
Cc1cc(C(=O)C(C)OC(=O)C2=NNC(=O)CC2)c(C)n1-c1ccc(OC(F)F)cc1 (stereo not given)	-1.3	?	-33.2%[59 µM]	?	0.0	-24.9%
CC1CCN(C2CCN(C(=O)c3ccccc3F)CC2)CC1	4.8	?	28.2µM*	0.891µM*	-15.3	?
COC(=O)N/N=C\c1ccc(OC(=O)c2ccco2)cc1	3.8	-8.9%	10.7%[59 µM]	-0.7%	-10.2	38.1%
Cc1cc(C(=O)CSc2nnc(N)s2)c(C)n1-c1c(C)n(C)n(-c2ccccc2)c1=O	7.2	-9.0%	50.1µM*	-23.8%	5.9	0.9%
CCOC(=O)C1CCCN(Cc2ccccc2OCC)C1 (stereo not given)	3.4	?	?	5.62µM*	-0.3	?
CCn1cc(C(=O)NCCc2ccccc2)c(=O)c2cc(F)c(N3CCN(C)CC3)cc21	-6.9	2.1%	-25.9%[59 µM]	-11.0%	0.9	21.7%
COc1ccccc1NC(=O)CN1CCN(CC(=O)Nc2ccc(F)cc2)CC1	2.5	8.9%	?	-2.9%	7.4	40.0%
COc1ccc(-n2c(Cc3cccn3C)nnc2SCC(=O)NCc2ccc(F)cc2)cc1	-6.6	?	44.7µM*	-32.4%	-11.8	4.7%
COC(=O)c1cc(Cl)ccc1NCC(N)c1ccccc1 (stereo not given)	76.2	nt	nt	nt	56.9	nt
CCN1CCN(S(=O)(=O)c2ccc(Cl)c(C(=O)N(C)C(c3ccccc3)c3ccccc3)c2)CC1	-13.9	-38.0%	8.91µM*	-30.5%	-8.2	-1.8%
Cc1cc(C)n(CCc2nc3c4ccccc4nc(N4CCN(c5cccc(C)c5C)CC4)n3n2)n1	nt	0.6%	-2.4%[59 µM]	-9.1%	nt	33.7%
Cc1cc(C(=O)O)ccc1-c1ccc(CO)o1	0.0	-26.2%	?	-7.1%	-3.0	45.7%
O=C(C1=C(O)C(=O)N(CCN2CCOCC2)C1c1ccccc1)c1cccs1 (stereo not given)	-8.9	nt	nt	-16.0%[57.1 µM]	5.8	55.3%
CCCc1ccc(Oc2cc(NN3CCCCC3)c([N+](=O)[O-])cc2[N+](=O)[O-])cc1	0.0	-37.9%	-4.6%	-33.3%	2.1	3.9%
CCOc1ccc(CCNS(=O)(=O)c2c(C)nc3sc(C)cn3c2=O)cc1OCC	nt	-13.9%	-7.9%[59 µM]	-2.6%	nt	60.6%
Cc1c(C(=O)O)cccc1-n1c(C)cc(C=O)c1C	0.4	?	44.7µM*	50.1µM*	-14.2	1.2%
COc1ccc(-c2nsc(SCC(=O)Nc3cc(C)on3)n2)cc1	1.1	4.2%	3.55µM*	?	5.2	?
SMILES	CtBP-E1A inh	BAZ2B block	G9a inh	JMJD2A Tudor inh	Six1-Eya2 blk	HP1b chromo inh
CCN1CCN(c2csc3ccc(F)cc3c2=O)CC1	nt	-13.7%	?	-12.5%	nt	29.9%[57 µM]
COC(=O)C(Cc1ccccc1)NS(=O)(=O)c1ccc(F)cc1Br (stereo not given)	-2.1	2.0%	36.9%[59 µM]	0.7%	2.8	36.1%
CC(=O)c1ccc(C#CC(C)(C)O)s1	0.3	-3.7%	12.6µM*	-21.2%	11.1	36.5%
CCCOC(=O)c1ccc(NC(=O)c2ccccc2[N+](=O)[O-])cc1	-12.2	18.2%	nt	-19.5%	-1.7	10.2%
CC(C)CCNC(=O)c1ccc2nc(CCc3ccccc3)oc2c1	nt	3.9%	2.5%[59 µM]	8.6%	nt	31.1%[57 µM]
c1ccc(-c2cc3ccccc3[nH]2)cc1	3.4	-4.7%	nt	-9.4%	-8.4	26.4%
CN=c1scc(-c2ccc(OC)cc2)n1/N=C(\C)c1cccnc1	?	31.6µM*	31.6µM*	50.1µM*	?	44.7µM*
CCOC(=O)c1c(NC(=O)/C(C#N)=C/c2ccc(OC)cc2)sc2c1CCC2	nt	3.0%	7.0%[59 µM]	-19.6%	nt	14.7%
COc1ccc2c(c1)O[C@H](c1ccc3c(c1)OCO3)[C@@H](OC(=O)Nc1cc(OC)c(OC)c(OC)c1)C2=O	nt	?	50.1µM*	nt	nt	nt
O=C(Nc1nc(-c2ccccn2)cs1)c1ccc2c(c1)OCCO2	?	22.4µM*	-26.3%	56.2µM*	-81.8*	45.0%
Cc1nn(CC(=O)NC2C(=O)N3C(C(=O)O)=C(CSc4nnnn4C)CSC23)cc1Br (stereo not given)	10.0	?	39.8µM*	0.0%	2.0	48.6%
CCCCNC(=O)C(NC(=O)c1cccs1)C(=O)c1ccccc1 (stereo not given)	-1.7	nt	nt	nt	4.2	nt
CSc1nnc(-c2ccco2)c(-c2ccco2)n1	-13.6	20µM*	?	-6.9%[11.4 µM]	-19.3	?
Cc1noc(NS(=O)(=O)c2ccc(NC(=O)c3ccc(Cl)c(S(=O)(=O)N(C)c4ccccc4)c3)cc2)c1C	-9.2	44.7µM*	50.1µM*	?	-11.4	-22.2%
Cc1cc(C2=NNC(=NCCc3ccccc3)SC2)c(C)n1CC1CCCO1 (stereo not given)	21.3	-36.8%	35.5µM*	50.1µM*	-4.0	?
CCOC(=O)N1CCN(C(=O)CCCn2c(=S)[nH]c3ccccc3c2=O)CC1	1.5	?	?	?	-8.4	39.5%
